We go through 7 molecules from PubChem BioAssay.

Sequence of Concanavalin-A (Canavalia ensiformis) (P02866 whole entry, looked up): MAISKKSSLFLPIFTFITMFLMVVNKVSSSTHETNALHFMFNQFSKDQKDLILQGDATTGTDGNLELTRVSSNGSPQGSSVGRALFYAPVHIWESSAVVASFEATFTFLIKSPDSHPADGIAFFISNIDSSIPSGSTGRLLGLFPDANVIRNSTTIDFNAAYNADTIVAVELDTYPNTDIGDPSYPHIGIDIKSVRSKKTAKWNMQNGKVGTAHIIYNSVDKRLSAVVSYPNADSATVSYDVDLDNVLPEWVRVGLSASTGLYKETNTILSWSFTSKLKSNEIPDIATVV

The assay has as its target Concanavalin-A (Canavalia ensiformis) (UniProt P02866). The assay can be described thus: compounds binding concanavalin A lectin – biochemical, small-molecule microarray, Alexa647 label, 635 nm, artefact control for SMM control protein annotation, primary screen (AID 1127).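 Further: z combines 667 nm emission intensity with signal-to-noise across three replicate slides.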 The conditions noted are these: ConA-A647 binding fluorescence, higher = more signal.
Consider `C=CCNC(=O)[C@H]1[C@@H]2C(=O)O[C@@H](c3ccccc3)[C@@H](c3ccccc3)N2[C@@H](c2ccc(OCCO)cc2)[C@]12C(=O)N(C(=O)OCCOC)c1ccccc12`, for which the composite z-score was determined as 1.14.

On to `O=C1OCCC/C=C\[C@H]2OC34C=CCN(Cn5nnc6ccccc65)C(=O)[C@H]3N(CCCCCCO)C(=O)[C@@H]4C12` (some centres not stated), for which the composite z-score was -0.472. Consider `COCCCNC(=O)C1N=C(c2ccc(OCCCO)cc2)N(c2ccccc2)O1` (configuration not stated), for which the composite z-score was determined as 1.04. Under `COc1ccc(CCNC(=O)[C@@H]2c3ccccc3C(=O)N(C3Cc4ccccc4C3)[C@H]2c2ccc(CO)cc2)cc1` stands 0.542; under `COC(=O)[C@@]1(Cc2ccc(OC)cc2)[C@H]2c3cc(C(=O)N4CCCC4)n(Cc4ccc(OC)c(OC)c4)c3C[C@H]2CN1C(=O)c1ccccc1`, 1.14. Turning to `COc1ccc([Si](C)(C)[C@H]2[C@H](CCO)O[C@@]3(C(=O)N(C)c4c(Br)cc(C)cc43)[C@@H]2C)cc1`, the composite z-score is 1.07. Under `CCOC(=O)[C@H]1C/C=C/C[C@H](C(=O)OCC)C(=O)O[C@H]2[C@@H](OC)O[C@H](CO)[C@@H](OC(=O)Nc3cccc(F)c3)[C@@H]2OC1=O` stands 0.189.
